# Source: PubChem (several laboratories)
# Compounds with a hit are over-represented: about 1.1% of the library has one in this group of screens.
# HDAC3 inh = blocks human histone deacetylase 3. O15379. recombinant HDAC3, fluorogenic peptide/trypsin coupled, fluorescence. inhibition, % at 8.3 µM. actives 0.15% (n = 320,000). AID 2718; in the data active = inhibition above about 26%, passing the limit was not always enough
# IDE cell activ = IDE (human) activation, cell-based; P14735; HEK cells, FAbeta-B cleavage, fluorescence polarization; 0% vehicle, 100% cell-free pure enzyme wells; activation, % at 5.96 µM; actives 0.073% (n = 340,000); AID 493087;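 active = activation above the mean of all tested compounds plus 3 SD, set per screening campaign, cut at about 17% in these data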
# Target sequence (P14735 whole entry, looked up): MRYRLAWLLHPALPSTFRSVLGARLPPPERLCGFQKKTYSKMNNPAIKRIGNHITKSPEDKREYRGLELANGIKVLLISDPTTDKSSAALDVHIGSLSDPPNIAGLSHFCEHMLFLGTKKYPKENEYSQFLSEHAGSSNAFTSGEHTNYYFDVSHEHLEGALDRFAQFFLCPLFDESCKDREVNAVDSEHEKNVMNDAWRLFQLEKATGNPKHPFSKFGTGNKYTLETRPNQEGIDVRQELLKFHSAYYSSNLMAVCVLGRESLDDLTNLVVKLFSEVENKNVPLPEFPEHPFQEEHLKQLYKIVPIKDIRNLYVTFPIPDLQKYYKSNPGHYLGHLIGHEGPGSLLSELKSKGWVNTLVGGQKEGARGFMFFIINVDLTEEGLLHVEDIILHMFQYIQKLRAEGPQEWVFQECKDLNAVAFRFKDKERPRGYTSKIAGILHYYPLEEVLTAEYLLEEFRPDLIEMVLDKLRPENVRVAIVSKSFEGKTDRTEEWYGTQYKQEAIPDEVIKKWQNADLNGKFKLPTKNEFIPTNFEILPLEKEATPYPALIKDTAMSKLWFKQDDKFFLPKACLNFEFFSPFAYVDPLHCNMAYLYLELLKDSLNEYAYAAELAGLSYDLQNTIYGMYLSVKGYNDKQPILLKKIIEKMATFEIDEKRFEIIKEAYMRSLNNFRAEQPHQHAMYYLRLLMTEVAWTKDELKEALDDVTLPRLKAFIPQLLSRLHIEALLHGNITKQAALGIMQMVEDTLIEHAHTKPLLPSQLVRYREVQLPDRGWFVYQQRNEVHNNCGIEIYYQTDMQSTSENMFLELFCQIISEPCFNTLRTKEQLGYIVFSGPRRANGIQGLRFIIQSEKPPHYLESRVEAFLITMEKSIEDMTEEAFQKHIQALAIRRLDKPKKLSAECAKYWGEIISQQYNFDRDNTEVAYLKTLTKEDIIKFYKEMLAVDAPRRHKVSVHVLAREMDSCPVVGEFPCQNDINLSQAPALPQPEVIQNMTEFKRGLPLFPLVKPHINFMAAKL
# IDE cell inh = inhibitors of human insulin-degrading enzyme in cells | HEK cells, FAbetaB cleavage, fluorescence polarization | inhibition, % at 5.59 µM | actives 0.41% (n = 320,000) | AID 434962;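 active = percent inhibition above the average of all tested compounds plus 3 SD, set per screening campaign, cut at about 16% in these data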;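 also: IDE supplied by intact live HEK cells; FP after avidin binding of uncleaved biotin substrate so inhibition keeps polarization high; 0% = DMSO wells and 100% = 60 µM reference IDE inhibitor Ii1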
# LANA-H2B inh = blocks KSHV LANA binding to histone H2A/H2B | inhibition, % (test concentration not listed) | actives 0.6% (n = 320,000) | AID 2629 | cell-free LANA-H2A/H2B peptide, fluorescence polarization; in the data active = inhibition mostly above about 10%, no sharp cut-off; inactive = mostly below about 6.7%
# IDE inh confirm = confirmation of human insulin-degrading enzyme inhibitors in cells; shares compounds with IDE cell inh; HEK cells, FAbetaB cleavage, fluorescence polarization; inhibition, % at 5.59 µM; actives 51% (n = 1,200); AID 435028;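 active = mean inhibition across triplicate wells above the cutoff set by the earlier primary insulin-degrading enzyme screen, cut at about 16% in these data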;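 also: 0% = DMSO wells and 100% = 60 µM reference IDE inhibitor Ii1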
# HEK cytotox = counter-screen for IDE inhibitors: cytotoxicity in HEK cells. inhibition, % at 5.59 µM. actives 28% (n = 1,200). shares compounds with IDE cell inh. AID 449730. HEK293 cytotoxicity, ATP luminescence; in the data active = inhibition above about 22%;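 also: 0% = vehicle wells and 100% = reference cytotoxic drug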
# * marks the source's active call; other numbers are inactive results; i = inactive; . = not tested or not shown.
SMILES,HDAC3 inh,IDE cell activ,IDE cell inh,LANA-H2B inh,IDE inh confirm,HEK cytotox
N#C/C(=C\c1ccc(N2CCCCC2)o1)C(=O)Nc1cccc(Br)c1,2,-103,140*,1,79*,42*
CCOc1ccc(/C=N/NC(=O)c2nnn(-c3nonc3N)c2-c2ccc(OCC)cc2)cc1,0,4,22*,9,4,7
O=C(Nc1nccs1)NC(C(F)(F)F)C(F)(F)F,0,-1,-3,-3,.,.
CN(C)c1ccc(/C=C(\C#N)C(=O)c2ccccc2)cc1,0,-98,28*,3,96*,18
CCCCc1cc(=O)oc2cc(OCC(=O)N3CCC(C(N)=O)CC3)ccc12,-15,-3,18*,-3,8,9
O=C(Nc1cccc(S(=O)(=O)N2CCOCC2)c1)C1COc2ccccc2O1 (stereo not drawn),.,4,.,.,.,.
O=c1cc(CNc2cc(Cl)ccc2Cl)nc2sccn12,-2,-20,17*,0,7,8
C/C(Cc1ccccc1)=N\NC(=O)CNC(=O)/C=C\c1ccccc1,5,.,17*,0,2,12
Cc1ccc(N2C(=S)N=C(Nc3ccccc3C)C23CCOC(C)(C)C3)cc1 (stereo not drawn),0,2,6,3,.,.
O=C(c1nn2c(C(F)(F)F)cc(-c3ccccc3)nc2c1Cl)N1CCN2CCCC2C1 (stereo not drawn),.,4,.,.,.,.
CCCCNC(=O)C(=O)N/N=C/c1ccc(OCc2ccccc2)cc1,1,-3,2,1,.,.
Cc1[nH]c2ccccc2c1CCN(Cc1cccnc1)C(=S)NC(C)(C)C,5,4,-4,-3,.,.
COc1cc(OC)cc(C(=O)Nc2cccc(NC(=O)c3cc(OC)cc(OC)c3)n2)c1,-6,-4,17*,5,4,17
CSCCC(NC(=O)c1ccco1)C(=O)N1CCN(c2ccccc2O)CC1 (stereo not drawn),-6,3,-5,10,.,.
COc1ccc(N=C(C)C2=C(O)c3ccccc3C2=O)cc1,5,-5,18*,-1,7,16
CCN=C1S/C(=C\c2cc(OCC)c(O)cc2Br)C(=O)N1CC,2,-17,17*,-10,22*,23*
O=C(N/N=C/c1sc2ccccc2c1O)c1ccccc1,6,-32,34*,-7,62*,115*
CC(C)(C)C(C(=O)n1cccc1C#N)c1ccccc1 (stereo not drawn),10,3,1,1,.,.
O=C(CSc1ccccc1C(=O)O)NCC1CCCCC1,2,3,-2,-4,.,.
COc1ccccc1C(=O)Nc1ccc(OCC(=O)N2CC(C)CC(C)C2)cc1 (stereo not drawn),0,-6,5,-1,.,.
O=C(Nc1ccccc1)N1CCN(c2nc3ccccc3s2)CC1,-4,-19,18*,0,4,30*
CCCCOc1ccc(C(=O)Nc2cc(C)c(OCC(=O)N3CCOCC3)c(C)c2)cc1,2,-17,39*,2,10,25*
COc1ccc(C2CCCN2C(=O)Nc2ccc(Cl)cc2)cc1OC (stereo not drawn),-2,-10,9,2,.,.
COc1ccc(NC(=O)COC(=O)C23CC4CC(CC(Cl)(C4)C2)C3)c(OC)c1,-1,-1,4,171*,.,.
COc1cccc(N/C=C/C(=O)c2ccc(Cl)cc2)c1,9,1,4,i,.,.
SMILES,HDAC3 inh,IDE cell activ,IDE cell inh,LANA-H2B inh,IDE inh confirm,HEK cytotox
CCN(C(=O)COC(=O)c1c2c(nc3ccccc13)/C(=C/c1ccccc1)CC(C)C2)C1CCS(=O)(=O)C1 (stereo not drawn),6,5,7,-1,.,.
CC(=O)c1ccc(NS(=O)(=O)c2ccccc2)cc1,18,5,6,1,.,.
O=C(Nc1cccc(F)c1)C1CCCN1C(=O)OCc1ccccc1 (stereo not drawn),0,3,-4,10,.,.
N#CC1=C(SCC(=O)c2cc3ccccc3oc2=O)NC(=O)C(C#N)C12CCCC2 (stereo not drawn),1,-22,21*,1,9,12
CC(C)(CC(=O)O)CC(=O)N1CCCN(c2nc3ccc(Cl)cc3s2)CC1,-1,-22,7,1,.,.
COc1ccccc1N1CCN(S(=O)(=O)CCNC(=O)C23CC4CC(CC(C4)C2)C3)CC1,-5,-20,20*,0,9,32*
O=C(NCc1ccc(F)cc1)C1CCCN(C(=O)NCc2ccccc2)C1 (stereo not drawn),8,3,1,-2,.,.
Cc1c(NC(=O)c2cc(Br)ccc2Cl)cccc1-n1cnnn1,-2,-4,1,-2,.,.
